Consider four compounds from ChEMBL document CHEMBL1961873, “Compounds: GSK PKIS; Assays: Nanosyn kinase panel” (2012).

SMILES strings stand for the structures.

Assay [1] deals with Ribosomal protein S6 kinase alpha-6 (Homo sapiens) (UniProt Q9UK32). The following applies: at 1 µM.
Assay [2] concerns the target T1, Serine/threonine-protein kinase Sgk1 (Homo sapiens) (UniProt O00141).
T1 sequence (whole entry): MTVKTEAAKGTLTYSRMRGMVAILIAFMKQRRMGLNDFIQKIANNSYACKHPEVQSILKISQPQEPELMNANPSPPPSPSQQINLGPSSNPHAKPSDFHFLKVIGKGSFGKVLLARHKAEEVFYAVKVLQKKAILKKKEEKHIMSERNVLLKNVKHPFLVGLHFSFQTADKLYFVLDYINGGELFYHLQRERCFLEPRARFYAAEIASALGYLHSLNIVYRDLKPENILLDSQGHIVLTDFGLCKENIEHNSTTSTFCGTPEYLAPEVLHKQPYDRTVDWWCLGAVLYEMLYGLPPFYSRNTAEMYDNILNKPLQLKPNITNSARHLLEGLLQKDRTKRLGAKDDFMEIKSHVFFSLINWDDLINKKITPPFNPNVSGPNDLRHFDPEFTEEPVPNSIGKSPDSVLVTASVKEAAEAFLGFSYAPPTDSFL
As to conditions: at 0.1 µM.

Assay [3] concerns the target T1, Serine/threonine-protein kinase Sgk1 (Homo sapiens). The following applies: at 1 µM.
The target in assay [4] is T2, Serine/threonine-protein kinase Sgk2 (Homo sapiens) (UniProt Q9HBY8).
T2 sequence (whole entry): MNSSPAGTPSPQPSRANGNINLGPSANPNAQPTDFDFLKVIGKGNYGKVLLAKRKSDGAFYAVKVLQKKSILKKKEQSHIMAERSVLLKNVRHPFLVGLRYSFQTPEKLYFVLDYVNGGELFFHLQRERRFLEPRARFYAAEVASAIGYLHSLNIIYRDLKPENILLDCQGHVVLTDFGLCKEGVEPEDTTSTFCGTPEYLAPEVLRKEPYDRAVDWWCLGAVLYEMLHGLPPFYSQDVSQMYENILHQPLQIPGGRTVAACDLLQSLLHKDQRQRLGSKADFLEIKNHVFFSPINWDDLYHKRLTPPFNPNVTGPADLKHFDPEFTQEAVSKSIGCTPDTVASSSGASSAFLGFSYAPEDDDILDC
The following applies: at 0.1 µM.

Assay [5] deals with T2, Serine/threonine-protein kinase Sgk2 (Homo sapiens). As to conditions: at 1 µM.
Assay [6] addresses T3, Serine/threonine-protein kinase Sgk3 (Homo sapiens) (UniProt Q96BR1).
T3 sequence (whole entry): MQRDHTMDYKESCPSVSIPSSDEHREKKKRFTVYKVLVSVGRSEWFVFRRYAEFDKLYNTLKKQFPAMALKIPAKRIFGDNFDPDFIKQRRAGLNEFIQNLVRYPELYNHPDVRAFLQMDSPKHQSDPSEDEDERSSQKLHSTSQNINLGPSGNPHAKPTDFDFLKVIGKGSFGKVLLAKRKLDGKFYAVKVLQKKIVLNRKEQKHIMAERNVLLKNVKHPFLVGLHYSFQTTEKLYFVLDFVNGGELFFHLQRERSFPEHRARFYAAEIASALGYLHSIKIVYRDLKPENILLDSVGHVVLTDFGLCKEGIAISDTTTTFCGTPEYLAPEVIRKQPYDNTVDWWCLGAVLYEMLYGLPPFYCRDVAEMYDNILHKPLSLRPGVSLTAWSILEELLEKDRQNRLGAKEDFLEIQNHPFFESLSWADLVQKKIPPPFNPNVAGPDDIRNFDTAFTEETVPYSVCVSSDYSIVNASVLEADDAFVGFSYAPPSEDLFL
As to conditions: at 0.1 µM.

Assay [7] deals with T3, Serine/threonine-protein kinase Sgk3 (Homo sapiens). The following applies: at 1 µM.
Assay [8] has as its target 5'-AMP-activated protein kinase catalytic subunit alpha-1 (Homo sapiens) (UniProt Q13131). As to conditions: at 0.1 µM.
Assay [9] has the same target. The following applies: at 1 µM.
For assay [10], the target named is 5'-AMP-activated protein kinase catalytic subunit alpha-2 (Homo sapiens) (UniProt P54646). The following applies: at 0.1 µM.
Chain of 5'-AMP-activated protein kinase catalytic subunit alpha-2 (Homo sapiens) (P54646 whole entry, looked up): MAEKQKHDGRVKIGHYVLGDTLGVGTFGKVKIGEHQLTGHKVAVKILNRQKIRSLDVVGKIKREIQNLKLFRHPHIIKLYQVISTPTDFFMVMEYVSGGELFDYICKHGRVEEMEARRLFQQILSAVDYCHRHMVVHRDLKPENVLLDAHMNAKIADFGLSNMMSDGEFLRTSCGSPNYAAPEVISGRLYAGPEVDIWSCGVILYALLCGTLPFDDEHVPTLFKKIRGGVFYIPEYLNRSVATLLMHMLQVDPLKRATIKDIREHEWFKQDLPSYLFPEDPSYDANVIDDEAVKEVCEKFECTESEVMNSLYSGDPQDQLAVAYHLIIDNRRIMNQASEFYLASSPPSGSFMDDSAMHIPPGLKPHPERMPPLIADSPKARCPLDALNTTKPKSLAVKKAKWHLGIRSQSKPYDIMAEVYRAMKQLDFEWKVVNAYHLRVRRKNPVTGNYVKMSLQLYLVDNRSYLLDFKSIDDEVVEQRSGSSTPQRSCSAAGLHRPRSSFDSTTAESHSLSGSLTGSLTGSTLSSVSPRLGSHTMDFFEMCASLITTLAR
The target is the same in assay [11]. The following applies: at 1 µM.
For assay [12], the target named is T4, NUAK family SNF1-like kinase 1 (Homo sapiens) (UniProt O60285).
T4 sequence (whole entry): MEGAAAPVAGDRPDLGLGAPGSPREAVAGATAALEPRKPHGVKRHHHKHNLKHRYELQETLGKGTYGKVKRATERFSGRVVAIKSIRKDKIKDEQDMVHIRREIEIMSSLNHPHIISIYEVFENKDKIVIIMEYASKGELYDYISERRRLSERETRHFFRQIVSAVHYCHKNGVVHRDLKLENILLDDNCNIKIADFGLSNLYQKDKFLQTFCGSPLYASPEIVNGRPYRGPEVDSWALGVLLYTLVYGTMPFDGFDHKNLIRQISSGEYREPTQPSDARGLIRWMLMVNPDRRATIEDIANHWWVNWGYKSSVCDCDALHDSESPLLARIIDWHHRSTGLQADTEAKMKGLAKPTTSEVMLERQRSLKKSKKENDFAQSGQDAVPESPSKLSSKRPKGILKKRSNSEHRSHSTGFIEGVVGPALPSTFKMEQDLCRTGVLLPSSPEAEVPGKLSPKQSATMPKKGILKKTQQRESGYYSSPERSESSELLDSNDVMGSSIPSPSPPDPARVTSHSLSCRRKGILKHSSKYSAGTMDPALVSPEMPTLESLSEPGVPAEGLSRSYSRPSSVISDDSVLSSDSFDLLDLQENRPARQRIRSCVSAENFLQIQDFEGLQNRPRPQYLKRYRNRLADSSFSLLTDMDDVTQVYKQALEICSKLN
As to conditions: at 0.1 µM.

Assay [13] deals with T4, NUAK family SNF1-like kinase 1 (Homo sapiens). As to conditions: at 1 µM.
The target in assay [14] is T5, Serine/threonine-protein kinase BRSK1 (Homo sapiens) (UniProt Q8TDC3).
T5 sequence (whole entry): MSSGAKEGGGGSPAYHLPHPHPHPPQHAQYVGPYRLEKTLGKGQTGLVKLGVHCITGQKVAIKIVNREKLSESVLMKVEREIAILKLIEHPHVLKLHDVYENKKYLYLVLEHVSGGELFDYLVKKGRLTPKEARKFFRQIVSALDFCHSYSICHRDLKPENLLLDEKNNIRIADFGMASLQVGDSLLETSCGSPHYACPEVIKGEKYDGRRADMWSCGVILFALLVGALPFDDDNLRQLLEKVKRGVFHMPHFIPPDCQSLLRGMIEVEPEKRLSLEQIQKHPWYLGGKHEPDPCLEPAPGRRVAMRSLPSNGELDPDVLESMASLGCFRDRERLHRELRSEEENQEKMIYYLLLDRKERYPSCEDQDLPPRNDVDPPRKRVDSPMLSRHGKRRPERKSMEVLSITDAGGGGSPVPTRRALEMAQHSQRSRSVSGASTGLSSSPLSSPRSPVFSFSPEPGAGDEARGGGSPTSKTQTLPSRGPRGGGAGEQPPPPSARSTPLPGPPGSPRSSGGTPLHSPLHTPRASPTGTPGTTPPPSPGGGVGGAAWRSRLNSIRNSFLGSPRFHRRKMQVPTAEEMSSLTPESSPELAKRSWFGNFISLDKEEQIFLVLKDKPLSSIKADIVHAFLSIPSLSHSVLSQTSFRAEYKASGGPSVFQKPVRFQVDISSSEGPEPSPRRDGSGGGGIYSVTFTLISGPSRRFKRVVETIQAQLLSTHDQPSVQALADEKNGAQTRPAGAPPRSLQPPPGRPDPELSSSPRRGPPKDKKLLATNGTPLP
The following applies: at 0.1 µM.

Assay [15] deals with T5, Serine/threonine-protein kinase BRSK1 (Homo sapiens). As to conditions: at 1 µM.
Assay [16] addresses T6, Serine/threonine-protein kinase BRSK2 (Homo sapiens) (UniProt Q8IWQ3).
T6 sequence (whole entry): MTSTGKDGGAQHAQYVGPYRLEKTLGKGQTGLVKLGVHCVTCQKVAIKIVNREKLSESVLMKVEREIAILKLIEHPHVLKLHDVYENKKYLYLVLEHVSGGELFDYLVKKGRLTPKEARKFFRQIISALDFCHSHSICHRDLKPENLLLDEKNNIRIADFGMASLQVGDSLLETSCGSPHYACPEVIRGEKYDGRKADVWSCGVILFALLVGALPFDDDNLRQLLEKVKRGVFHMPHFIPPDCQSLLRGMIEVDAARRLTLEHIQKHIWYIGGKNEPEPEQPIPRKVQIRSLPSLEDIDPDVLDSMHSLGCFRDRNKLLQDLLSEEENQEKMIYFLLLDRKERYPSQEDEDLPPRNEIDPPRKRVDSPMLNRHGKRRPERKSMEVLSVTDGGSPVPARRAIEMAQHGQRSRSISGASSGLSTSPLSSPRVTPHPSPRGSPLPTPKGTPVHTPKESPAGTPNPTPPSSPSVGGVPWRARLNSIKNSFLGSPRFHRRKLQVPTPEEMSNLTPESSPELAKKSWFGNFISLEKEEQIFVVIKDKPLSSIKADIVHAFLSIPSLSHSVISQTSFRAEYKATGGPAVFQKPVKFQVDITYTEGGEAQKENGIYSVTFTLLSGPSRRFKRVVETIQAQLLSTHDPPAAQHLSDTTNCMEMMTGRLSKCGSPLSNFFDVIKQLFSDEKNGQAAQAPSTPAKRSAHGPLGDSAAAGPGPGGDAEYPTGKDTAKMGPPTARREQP
The following applies: at 0.1 µM.

Assay [17] concerns the target T6, Serine/threonine-protein kinase BRSK2 (Homo sapiens). The following applies: at 1 µM.
In assay [18] the target is Calcium/calmodulin-dependent protein kinase type 1D (Homo sapiens) (UniProt Q8IU85). The following applies: at 0.1 µM.
Chain of Calcium/calmodulin-dependent protein kinase type 1D (Homo sapiens) (Q8IU85 whole entry, looked up): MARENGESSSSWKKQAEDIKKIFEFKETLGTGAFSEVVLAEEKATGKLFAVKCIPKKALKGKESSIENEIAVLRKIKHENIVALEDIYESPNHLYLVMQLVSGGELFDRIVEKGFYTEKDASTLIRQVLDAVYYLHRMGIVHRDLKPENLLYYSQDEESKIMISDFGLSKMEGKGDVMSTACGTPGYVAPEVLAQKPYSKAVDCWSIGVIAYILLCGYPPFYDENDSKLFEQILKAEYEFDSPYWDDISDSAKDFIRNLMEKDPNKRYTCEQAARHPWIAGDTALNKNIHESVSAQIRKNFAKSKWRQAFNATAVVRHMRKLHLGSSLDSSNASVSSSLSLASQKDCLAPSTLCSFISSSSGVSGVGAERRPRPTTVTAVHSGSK
Assay [19] has the same target. The following applies: at 1 µM.
For assay [20], the target named is Calcium/calmodulin-dependent protein kinase type II subunit alpha (Homo sapiens) (UniProt Q9UQM7). The following applies: at 0.1 µM.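 Further: reported values are averages (mean inhibition of CAMK2A).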
Chain of Calcium/calmodulin-dependent protein kinase type II subunit alpha (Homo sapiens) (Q9UQM7 whole entry): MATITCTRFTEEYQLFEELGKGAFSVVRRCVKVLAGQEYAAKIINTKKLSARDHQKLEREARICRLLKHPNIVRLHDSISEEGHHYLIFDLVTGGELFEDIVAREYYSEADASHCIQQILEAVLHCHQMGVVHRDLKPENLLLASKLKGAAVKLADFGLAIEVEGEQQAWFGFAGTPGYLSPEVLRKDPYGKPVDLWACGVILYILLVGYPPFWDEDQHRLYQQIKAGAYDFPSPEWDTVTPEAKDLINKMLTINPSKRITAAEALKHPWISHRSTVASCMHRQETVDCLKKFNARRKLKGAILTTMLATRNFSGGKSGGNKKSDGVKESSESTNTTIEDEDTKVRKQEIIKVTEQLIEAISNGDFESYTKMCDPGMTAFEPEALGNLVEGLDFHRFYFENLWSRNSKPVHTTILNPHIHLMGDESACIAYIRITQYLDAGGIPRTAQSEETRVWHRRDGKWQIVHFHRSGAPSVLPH

Chain of 5'-AMP-activated protein kinase catalytic subunit alpha-1 (Homo sapiens) (Q13131 whole entry, looked up): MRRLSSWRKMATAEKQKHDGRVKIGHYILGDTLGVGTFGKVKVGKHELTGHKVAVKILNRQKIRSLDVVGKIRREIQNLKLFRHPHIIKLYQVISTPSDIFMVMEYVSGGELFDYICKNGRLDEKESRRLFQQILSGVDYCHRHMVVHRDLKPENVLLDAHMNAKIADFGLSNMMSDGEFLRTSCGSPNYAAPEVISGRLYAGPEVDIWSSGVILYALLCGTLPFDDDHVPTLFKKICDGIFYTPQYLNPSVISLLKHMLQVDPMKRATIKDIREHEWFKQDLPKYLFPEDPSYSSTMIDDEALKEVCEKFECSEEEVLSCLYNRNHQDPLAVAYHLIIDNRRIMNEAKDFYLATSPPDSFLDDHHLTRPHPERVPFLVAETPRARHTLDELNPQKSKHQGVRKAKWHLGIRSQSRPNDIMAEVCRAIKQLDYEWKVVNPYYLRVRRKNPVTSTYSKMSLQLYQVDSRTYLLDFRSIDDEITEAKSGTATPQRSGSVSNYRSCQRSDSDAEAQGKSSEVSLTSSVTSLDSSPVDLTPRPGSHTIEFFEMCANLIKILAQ
Chain of Ribosomal protein S6 kinase alpha-6 (Homo sapiens) (Q9UK32 whole entry): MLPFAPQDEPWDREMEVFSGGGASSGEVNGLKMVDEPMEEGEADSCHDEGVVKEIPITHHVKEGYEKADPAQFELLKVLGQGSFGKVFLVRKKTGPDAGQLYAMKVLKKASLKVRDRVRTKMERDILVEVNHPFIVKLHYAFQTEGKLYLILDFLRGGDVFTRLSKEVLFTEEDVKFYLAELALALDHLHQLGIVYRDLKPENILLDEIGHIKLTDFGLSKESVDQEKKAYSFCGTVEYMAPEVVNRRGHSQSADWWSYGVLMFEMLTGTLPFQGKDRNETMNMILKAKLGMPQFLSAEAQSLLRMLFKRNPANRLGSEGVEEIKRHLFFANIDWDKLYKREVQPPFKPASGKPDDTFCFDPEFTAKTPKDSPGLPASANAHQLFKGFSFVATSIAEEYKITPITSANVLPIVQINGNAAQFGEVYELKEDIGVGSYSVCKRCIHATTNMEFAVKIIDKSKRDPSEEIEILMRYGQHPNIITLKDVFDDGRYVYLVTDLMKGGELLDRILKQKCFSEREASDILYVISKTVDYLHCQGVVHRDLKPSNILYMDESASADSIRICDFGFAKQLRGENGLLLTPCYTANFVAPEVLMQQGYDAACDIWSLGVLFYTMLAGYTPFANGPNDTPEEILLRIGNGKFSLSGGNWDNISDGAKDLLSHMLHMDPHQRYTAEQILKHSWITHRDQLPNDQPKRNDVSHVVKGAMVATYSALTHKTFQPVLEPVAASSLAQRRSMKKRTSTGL

`CC1=C(C(=O)Nc2ccc3[nH]ncc3c2)C(c2ccc3ccccc3c2)CC(=O)N1` (stereo not given): the inhibition in assay [1] is 7.45%; in [2] it was 2.12%; in assay [3], 7.38%; in assay [4], 3%; in assay [5], 16.6%; in assay [6], 1.33%. The inhibition in [7] amounted to 10.3%; in [8] it was 7.34%; in assay [9], 41%; in assay [10] it was 2.46%; in assay [11], 11.5%; in assay [12] it was 7.78%. In addition, the inhibition in assay [13] is 43.5%; in assay [14], 1.91%; in [15], 20.8%; in assay [16], 3.96%; in assay [17], 31.3%; in [18], -0.51%. Further, the inhibition is 0.49% in assay [19] and -0.08% in assay [20].
Turning to `NC(=O)c1cccc(Nc2nccc(Nc3cccc4[nH]ncc34)n2)c1`, the inhibition was 9.04% in assay [1]; -1.84% in assay [2]; 1.71% in [3]; -4.35% in [4]; -0.81% in assay [5]; -4.06% in assay [6]. Moreover, the inhibition in assay [7] is -1.36%; in assay [8], 3.35%; in [9], 18.5%; in [10] it was 2.4%; in assay [11] it was 11%; in [12] it was 40.5%. The inhibition in assay [13] was 80.7%; in [14], 3.32%; in [15] it was 22%; in assay [16] it was 2.15%; in assay [17], 19.3%; in assay [18], 0.34%. Further, the inhibition in assay [19] is 4.12%; in assay [20] it was -4.01%.
Turning to `O=C1NC(=O)C(c2cccc(Cl)c2)=C1Nc1ccc(O)c(Cl)c1`, the inhibition was 21.5% in [1]; 2.17% in [2]; 0.01% in assay [3]; 0.49% in assay [4]; 3.67% in assay [5]; -0.12% in [6]. In addition, the inhibition was -0.88% in assay [7]; 1.08% in assay [8]; 8.5% in [9]; 0.44% in [10]; 11% in [11]; 8.01% in assay [12]. The inhibition in [13] was found to be 48.3%; in assay [14], 2.57%; in assay [15], 12.9%; in assay [16] it was 2.05%; in assay [17], 19%; in assay [18], 1.1%. The inhibition in assay [19] turned out to be 5.88%; in assay [20], 3.72%.
Regarding `CS(=O)(=O)CCNCc1ccc(-c2ccc3ncnc(Nc4ccc(OCc5ccccc5)c(Cl)c4)c3c2)o1`, the inhibition in assay [1] is 0.49%; in assay [2], 0.96%; in [3], 1.58%; in assay [4], 2.63%; in [5], 0.46%; in [6], -0.5%. Further, the inhibition was 1.84% in assay [7]; -1.82% in assay [8]; -0.45% in assay [9]; 3.82% in assay [10]; 0.49% in assay [11]; 0.49% in [12]. Also, the inhibition in [13] was 1.58%; in assay [14] it was 0.43%; in [15], -0.39%; in assay [16], 0.27%; in assay [17] it was 2.32%; in assay [18] it was -0.75%. Also, the inhibition in assay [19] is 1.29%; in [20] it was -1.33%.

The term inhibition denotes the drop in the measured response relative to a control, in per cent.
